Assay outcomes deposited in PubChem BioAssay by National Center for Advancing Translational Sciences (NCATS).
MCF10A rereplic = inducers of DNA re-replication in MCF 10A breast cells; AID 624296; MCF 10A DNA re-replication, Hoechst nuclear intensity, 48 h; 350,000 compounds, 2.9% hits; Potency, µM (highest dose often 46.1 µM), inactives show at the highest dose activity, positive = re-replication, actives largely listed as activators; note: potency is the fitted concentration of half-maximal effect; % of control where 0% means no effect; nearly all actives have a fitted effect of over 50% in size
SW480 rereplic = induces DNA re-replication in SW480 colon adenocarcinoma cells. SW480 DNA re-replication, Hoechst DNA content imaging, 48 h. Potency, µM (doses to about 46.1 µM), for inactives: at the highest dose re-replication activation, actives largely listed as activators. 340,000 compounds, 1.8% hits. AID 624297; note: potency is the fitted concentration of half-maximal effect; % of control where 0% means no effect; nearly all actives have a fitted effect of over 55% in size
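First, 250 cells per well were seeded. Next, compound or vehicle (23 nL) was pinned in, plates sat 48 hr at 37 C. Finally Hoechst was added for 40 min before fluorescence scanning.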
VP16 counter = inhibits Gal4-VP16 luciferase reporter, ROR gamma counter-screen; Drosophila S2 Gal4-VP16 UAS-luciferase, luminescence, 20 h; Potency, µM (highest dose often 53.6 µM), for the others: top-dose activity, negative = inhibition, most hits filed as inhibitors; 310,000 compounds, 3.5% hits;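 note: Gal4-VP16 expression switched on by copper sulfate through the metallothionein promoter; potency is the fitted concentration of half-maximal effect; % is set by controls: 0 for no effect and ±100 for the full control effect; nearly all actives have a fitted effect of over 50% in size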
IL1B secr inh = inhibitors of inflammasome signaling (IL-1 beta secretion) | THP-1 LPS/ATP IL-1B secretion, AlphaLISA, 16 h; stronger effect = lower value | activity change, % at 57.5 µM | 360,000 compounds, 4.7% hits | AID 743279; in the data active = activity change below about -50%; inconclusive = mostly about -30% to -49%; note: % is set by controls: 0 for no effect and ±100 for the full control effect
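THP-1 cells pretreated 1 hr with compounds (up to 57.5 uM final), then stimulated with LPS (250 ng/mL final) plus ATP (1.25 mM final); secreted IL-1B measured by AlphaLISA after 16 hr, decreased signal indicating inhibition.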
RORg inh = ROR gamma (mouse) transcription inhibition | AID 2551 | Drosophila S2 Gal4-RORgamma UAS-luciferase reporter, 20 h | Potency, µM (titrated, usually from 53.6 µM), inactives show at the highest dose activity change, negative = inhibition, usual class: inhibitors | P51450 | 310,000 compounds, 5.4% hits; note: potency is the fitted concentration of half-maximal effect; % is set by controls: 0 for no effect and ±100 for the full control effect; nearly all actives have a fitted effect of over 60% in size
Target sequence (P51450 whole entry, looked up, the tested form may be a part): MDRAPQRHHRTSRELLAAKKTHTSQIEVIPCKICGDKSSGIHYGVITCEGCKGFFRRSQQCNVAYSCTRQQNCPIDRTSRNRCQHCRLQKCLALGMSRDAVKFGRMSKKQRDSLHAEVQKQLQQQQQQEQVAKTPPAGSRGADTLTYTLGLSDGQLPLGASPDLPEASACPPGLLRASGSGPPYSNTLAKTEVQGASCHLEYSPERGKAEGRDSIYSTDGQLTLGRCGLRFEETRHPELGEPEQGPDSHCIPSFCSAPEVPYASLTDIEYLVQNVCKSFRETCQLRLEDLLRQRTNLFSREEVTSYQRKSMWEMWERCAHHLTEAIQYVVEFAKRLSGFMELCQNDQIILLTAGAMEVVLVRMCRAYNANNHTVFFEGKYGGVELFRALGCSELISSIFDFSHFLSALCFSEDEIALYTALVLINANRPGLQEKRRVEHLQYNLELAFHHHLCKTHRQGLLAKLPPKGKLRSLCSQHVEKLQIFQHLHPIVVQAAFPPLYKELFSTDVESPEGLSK
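Schneider cells (Drosophila), stable Gal4 DBD–ROR gamma + UAS-luc; 1 hr cmpd preincubation; Cu2+ induction 700 uM final; 20 hr ambient; luminescence.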
The depositor's hits bear a star; ? = inconclusive; . = no result shown; [ ] = dose if it differs, or a comment. An excerpt weighted towards active compounds, which were near 11% of everything screened. Unless noted, calls come from the whole dose curve; as a rule, active = well fitted curve in the direction sought with a large enough effect; inconclusive = small, poorly fitted or top-dose-only effect, or another doubt; inactive = no such curve, though single readings can be large; an effect the other way counts as inactive or inconclusive.

SMILES	MCF10A rereplic	SW480 rereplic	VP16 counter	IL1B secr inh	RORg inh
CCCc1nc2ccc(C)cn2c1Cc1ccsc1	.	.	.	36	.
Cc1ccccc1CC1(CO)CCCN(C(=O)c2ccoc2)C1 (stereo unspecified)	.	.	.	18	.
COc1ccccc1NC(=S)NNC(=O)c1nn(C)c(C)c1Cl	-3%	16%	17%	11	19%
COc1ccccc1N1CCN(C(=S)Nc2ccccc2)CC1	13%	1%	?	11	?
CC(O)CNc1nc2sc3c(c2c(=O)n1CCc1ccccc1)CCCCC3 (stereo unspecified)	?	?	?	-82*	?
Cc1cccc(NC(=O)CN2CCN(C(=O)CN3C(=O)NC4(CCCCC4C)C3=O)CC2)c1C (stereo unspecified)	-1%	1%	.	2	.
Cn1c(=O)cc(OCC(=O)NCCCN2CCN(c3ccccc3F)CC2)c2ccccc21	14%	-5%	0%	-6	-3%
NC(=O)c1sc2nc3c(c(-c4cccs4)c2c1N)CCCCC3	13µM*	?	6%	8	-10%
CC(CC(=O)Nc1cccnc1)c1ccccc1 (stereo unspecified)	12µM*	12%	-3%	-9	30%
COc1cc2c(cc1OC)C(c1ccc3c(c1)OCO3)C1=C(CC(C)(C)CC1=O)N2 (stereo unspecified)	?	-4%	5%	-54*	-22%
COc1ccc(C)cc1-n1c(-c2ccncc2)n[nH]c1=S	3%	-6%	-3%	25	-14%
OCCC1CN(Cc2nc(-c3ccccc3)cs2)CCN1CCc1ccccc1 (stereo unspecified)	2.9µM*	-6%	4%	-5	4%
COc1cccc(-n2c(-c3ccccc3)c[nH]c2=S)c1	3%	-5%	10µM*	9	11µM*
Cc1ccnc(NC(=O)c2cc3ccccc3o2)c1	0%	-1%	.	?	.
Nc1ccc(-c2ccc3ccccc3n2)cc1	.	.	11µM*	.	-20%
CN(CC(=O)Nc1ccc(N2CCOCC2)cc1)CC(=O)Nc1ccc(N2CCOCC2)cc1	-1%	1%	-14%	?	18%
c1ccc2c(c1)CC(N1CCCCC1)c1ccccc1S2 (stereo unspecified)	24%	-3%	.	0	.
Cc1cccc(N(C(=O)c2snc(C(N)=O)c2N)C(C(=O)NCC2CCCO2)c2cccs2)c1 (stereo unspecified)	?	-10%	6%	13	30%
CCOc1ccc(C(C)NC(=S)NCc2ccc(Cl)cc2)cc1 (stereo unspecified)	18%	7%	13µM*	0	0.79µM*
CC(=O)Nc1ccc(NC(=O)CSc2nc3ccccc3c(=O)n2CCCN2CCOCC2)cc1	0%	7%	.	4	.
CCNc1nc2c(c(=O)n(C)c(=O)n2C)n1CCCc1ccccc1	?	23µM*	11µM*	-9	?
CCN(CC)S(=O)(=O)c1ccc(N2C(=O)CC2(/C=C/c2ccccc2)C(=O)NC2CCCC2)cc1 (stereo unspecified)	?	?	3%	-18	20%
Cc1c[nH]c2cccc(OCC(O)CNC(C)(C)C)c12 (stereo unspecified)	-6%	4%	-11%	-7	1.4µM*
O=C(/C=C/NNC(=O)c1ccc(Br)cc1)c1ccccc1	?	?	-1%	8	?
CN(C)c1ncnc2ccc(-c3ccccc3C#N)cc12	.	.	8%	.	4%
CC(C)CC(=O)Nc1nc2ccc(S(=O)(=O)N3CCOCC3)cc2s1	?	18µM*	5%	13	10%
Cc1ccc(Nc2nc(-c3ccncc3)nc3ccccc23)cc1	9.2µM*	55%	-1%	.	-24%
CC1CN(C(=O)c2cc(-c3ccc(Cl)s3)nc3ccccc23)CC(C)O1 (stereo unspecified)	?	6%	.	-53*	.
Cc1cccc(SCc2noc(C(=O)NC(C)C)c2C(=O)O)c1	1%	-7%	16µM*	17	?
